Data reported in PubChem BioAssay (NCI).
Values joined by “and” are separate entries in the source; they are usually repeats but may differ in a detail not shown here. Identical values can stand only once. About 79,000 compounds went through this panel and 15% of them were active in at least one assay; those are over-represented in the sample as a whole. A structure can be active in one record and inactive in another. Active and inactive are the calls of the source. Cut-off read from the data, not from the text of the source: active = growth inhibition above about 70%; inactive = the rest.

Experiments:
[1] = NCI Yeast Anticancer Drug Screen. Data for the rad52 strain (AID 147);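 note: 0% = growth of vehicle-treated control cultures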; conditions: S. cerevisiae rad52 mutant growth inhibition, stronger effect = higher value
In short: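 Genetically altered yeast (DNA damage repair defect) treated with compound; inhibition calculated relative to vehicle.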

[2] = NCI Yeast Anticancer Drug Screen. Data for the wt1 strain (AID 149);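 note: 0% = growth of vehicle-treated wt1 cultures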; conditions: S. cerevisiae wt1 strain (SPY 50644) growth inhibition, stronger effect = higher value
In short: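 Growth inhibition read against vehicle controls after compound exposure of the wt1 yeast strain.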

[3] = NCI Yeast Anticancer Drug Screen. Data for the rad50EPP+ strain (AID 151);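 note: 0% = growth of vehicle-treated control cultures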; conditions: S. cerevisiae rad50 mutant strain, stronger effect = higher value
In short: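 Strain rad50EPP+; compound exposure; % growth inhibition vs vehicle.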

[4] = NCI Yeast Anticancer Drug Screen. Data for the mgt1 strain (AID 153); conditions: S. cerevisiae mgt1 mutant growth inhibition, stronger effect = higher value
In short: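 Read-out: yeast growth inhibition vs vehicle control. Strain mgt1, drawn from a panel altered in DNA damage repair or cell cycle control.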

[5] = NCI Yeast Anticancer Drug Screen. Data for the rad50 strain (AID 155);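 note: 0% = growth of vehicle-only cultures of the same strain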; conditions: S. cerevisiae rad50 strain growth inhibition, stronger effect = higher value
In short: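 Readout: growth inhibition relative to vehicle-treated cultures. Compound exposure was carried out in a genetically defined yeast strain deficient in DNA damage repair.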

[6] = NCI Yeast Anticancer Drug Screen. Data for the mec2-1 strain (AID 157); conditions: S. cerevisiae mec2-1 strain, stronger effect = higher value
In short: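 Cells of the genetically defined mec2-1 yeast strain are incubated with test compound. Inhibition of growth is calculated against vehicle-treated controls.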

[7] = NCI Yeast Anticancer Drug Screen. Data for the rad14 strain (AID 159);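 note: 0% = growth of vehicle-treated control cultures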; conditions: S. cerevisiae rad14 strain growth inhibition, stronger effect = higher value
In short: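 Growth inhibition vs vehicle controls; genetically altered yeast strain (DNA damage repair defect) treated with test compounds.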

[8] = NCI Yeast Anticancer Drug Screen. Data for the sgs1 mgt1 strain (AID 161);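 note: 0% = growth of cultures given vehicle only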; conditions: S. cerevisiae sgs1 mgt1 strain, stronger effect = higher value
In short: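 Genetically altered yeast, compound exposure, growth inhibition relative to vehicle.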

[9] = NCI Yeast Anticancer Drug Screen. Data for the CLN2oe strain (AID 163);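 note: 0% = growth of vehicle-only control cultures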; conditions: S. cerevisiae CLN2oe strain, stronger effect = higher value
In short: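 Strain altered in cell-cycle control, incubated with compound; growth compared to solvent-treated controls.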

[10] = NCI Yeast Anticancer Drug Screen. Data for the cln2 rad14 strain (AID 165);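 note: 0% = growth equal to vehicle treated cultures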; conditions: S. cerevisiae cln2 rad14 strain, stronger effect = higher value
In short: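 The screen exposed genetically defined yeast (cln2 rad14) to test compounds and scored growth inhibition relative to vehicle-treated controls.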

[11] = NCI Yeast Anticancer Drug Screen. Data for the bub3 strain (AID 167); conditions: S. cerevisiae bub3 mutant strain, stronger effect = higher value
In short: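 Readout: yeast growth inhibition, expressed relative to vehicle-only wells. The test organism is a mutant strain from a panel with lesions in DNA repair or checkpoint genes.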

[12] = NCI Yeast Anticancer Drug Screen. Data for the wt2 strain (AID 169);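 note: 0% = growth of vehicle-treated yeast cultures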; conditions: S. cerevisiae wt2 strain growth inhibition, stronger effect = higher value
In short: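 Steps: yeast strain treated with compound; growth recorded; inhibition calculated relative to cultures given vehicle alone.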

[13] = NCI Yeast Anticancer Drug Screen. Data for the mlh1 strain (AID 171);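 note: 0% = growth of vehicle-treated control cultures of the same strain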; conditions: S. cerevisiae mlh1 strain growth inhibition, stronger effect = higher value
In short: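 Yeast screen: mutant strain plus compound, growth scored against vehicle control wells.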

[14] = NCI Yeast Anticancer Drug Screen. Data for the sgs1 strain (AID 173);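 note: 0% = growth of vehicle-only control cultures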; conditions: S. cerevisiae sgs1 mutant, stronger effect = higher value
In short: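 Inhibition of yeast growth served as the measure. The mutant strain was treated with each compound, and growth was normalised to cultures receiving vehicle alone.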

[15] = NCI Yeast Anticancer Drug Screen. Data for the mlh1 rad18 strain (AID 175); conditions: S. cerevisiae mlh1 rad18 strain growth inhibition, stronger effect = higher value
In short: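 Compound-treated yeast growth, normalised to vehicle controls. Strain bears defined DNA repair mutations.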

[16] = NCI Yeast Anticancer Drug Screen. Data for the rad18 strain (AID 177); conditions: S. cerevisiae rad18 mutant growth inhibition, stronger effect = higher value
In short: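 Inhibition values reflect reduced yeast growth compared with vehicle-treated controls, using a strain engineered with a DNA damage repair defect.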

[17] = at 5.0 µM (retest, dose inferred, filed as 0.5)
[18] = at 50.0 µM (retest, dose inferred, filed as 5.0)

Measured: growth inhibition

OCc1ccccc1Cc1ccccc1
active: [5]; at 50.0 µM 87.9% | [15]; at 50.0 µM 79.6%
inactive: [1]; at 1.2 µM -4% | [1]; at 3.7 µM 0% | [1]; at 11.0 µM -2% | [1]; at 33.0 µM -3% | [1]; at 100.0 µM -3% | [2]; at 1.2 µM 0% | [2]; at 3.7 µM -1% | [2]; at 11.0 µM 0% | [2]; at 33.0 µM -2% | [2]; at 100.0 µM -7% | [3]; at 1.2 µM 2% | [3]; at 3.7 µM 2% | [3]; at 11.0 µM 8% | [3]; at 33.0 µM 12% | [3]; at 100.0 µM 30% | [4]; at 1.2 µM -3% | [4]; at 3.7 µM -5% | [4]; at 11.0 µM -2% | [4]; at 33.0 µM 12% | [4]; at 100.0 µM -10% | [5]; at 1.2 µM -1% | [5]; at 3.7 µM 0% | [5]; [17] 7% | [5]; at 11.0 µM -1% | [5]; at 33.0 µM -3% | [5]; [18] 21% | [5]; at 100.0 µM -6% | [6]; at 1.2 µM -1% | [6]; at 3.7 µM 2% | [6]; [17] -2% | [6]; at 11.0 µM -4% | [6]; at 33.0 µM -6% | [6]; [18] -17% | [6]; at 50.0 µM 53.4% | [6]; at 100.0 µM -6% | [7]; at 1.2 µM -1% | [7]; at 3.7 µM -1% | [7]; at 11.0 µM 0% | [7]; at 33.0 µM -2% | [7]; at 100.0 µM -3% | [8]; [17] 0% | [8]; [18] 50% | [8]; at 50.0 µM 60.5% | [9]; at 1.2 µM -7% | [9]; at 3.7 µM 0% | [9]; at 11.0 µM -2% | [9]; at 33.0 µM -5% | [9]; at 100.0 µM -7% | [10]; [17] 5% | [10]; [18] -2% | [10]; at 50.0 µM 32.9% | [11]; at 1.2 µM 2% | [11]; at 3.7 µM -1% | [11]; [17] 12% | [11]; at 11.0 µM 5% | [11]; at 33.0 µM 1% | [11]; [18] 40% | [11]; at 50.0 µM 65.8% | [11]; at 100.0 µM -9% | [12]; at 1.2 µM 0% | [12]; at 3.7 µM 0% | [12]; at 11.0 µM 0% | [12]; at 33.0 µM -2% | [12]; at 100.0 µM -7% | [13]; at 1.2 µM -1% | [13]; at 3.7 µM -1% | [13]; at 11.0 µM 0% | [13]; at 33.0 µM -2% | [13]; at 100.0 µM -3% | [14]; at 1.2 µM 0% | [14]; at 3.7 µM 2% | [14]; at 11.0 µM 2% | [14]; at 33.0 µM 1% | [14]; at 100.0 µM -1% | [15]; [17] 3% | [15]; [18] 63% | [16]; at 1.2 µM -1% | [16]; at 3.7 µM 0% | [16]; at 11.0 µM -16% | [16]; at 33.0 µM -2% | [16]; at 100.0 µM -6%

c1ccc(-c2cnc3ccccc3c2)cc1
inactive: [1]; at 1.2 µM 0% | [1]; at 3.7 µM 3% | [1]; at 11.0 µM 0% | [1]; at 33.0 µM 28% | [2]; at 1.2 µM -7% | [2]; at 3.7 µM -8% | [2]; at 11.0 µM -12% | [2]; at 33.0 µM -12% | [3]; at 1.2 µM 7% | [3]; at 3.7 µM 14% | [3]; at 11.0 µM 37% | [4]; at 1.2 µM -5% | [4]; at 3.7 µM -7% | [4]; at 11.0 µM -6% | [4]; at 33.0 µM -6% | [5]; at 1.2 µM -5% | [5]; at 3.7 µM -3% | [5]; [17] -151% and -148% | [5]; at 11.0 µM 14% | [5]; at 33.0 µM 47% | [5]; [18] 37% and 47% | [6]; at 1.2 µM 3% | [6]; at 3.7 µM -3% | [6]; [17] -52% | [6]; at 11.0 µM -12% | [6]; at 33.0 µM -3% | [6]; [18] 31% and 18% | [6]; at 50.0 µM 56.7% and 56.4% | [7]; at 1.2 µM -2% | [7]; at 3.7 µM 0% | [7]; at 11.0 µM -1% | [7]; at 33.0 µM 18% | [8]; [17] -68% and -66% | [8]; [18] 36% and 47% | [8]; at 50.0 µM 62% and 49.7% | [9]; at 1.2 µM -6% | [9]; at 3.7 µM -7% | [9]; at 11.0 µM -1% | [9]; at 33.0 µM 6% | [10]; [17] -68% and -62% | [10]; [18] -49% and -39% | [10]; at 50.0 µM -14.5% and -17.3% | [11]; at 1.2 µM -6% | [11]; at 3.7 µM 0% | [11]; [17] -51% and -54% | [11]; at 11.0 µM 10% | [11]; at 33.0 µM 30% | [11]; [18] 18% and 54% | [11]; at 50.0 µM 46.5% and 63.5% | [12]; at 1.2 µM -4% | [12]; at 3.7 µM -3% | [12]; at 11.0 µM -5% | [12]; at 33.0 µM -6% | [13]; at 1.2 µM 2% | [13]; at 3.7 µM -9% | [13]; at 11.0 µM -7% | [13]; at 33.0 µM -9% | [14]; at 1.2 µM -3% | [14]; at 3.7 µM -5% | [14]; at 11.0 µM -11% | [14]; at 33.0 µM 12% | [15]; [17] -127% and -135% | [15]; [18] -30% and -44% | [15]; at 50.0 µM 55.5% and 45% | [16]; at 1.2 µM -2% | [16]; at 3.7 µM -3% | [16]; at 11.0 µM 0% | [16]; at 33.0 µM 6%
70.1% (active) and 62.7% (inactive): [5]; at 50.0 µM
active: [1]; at 100.0 µM 99% | [2]; at 100.0 µM 98% | [3]; at 33.0 µM 70% | [3]; at 100.0 µM 98% | [4]; at 100.0 µM 96% | [5]; at 100.0 µM 99% | [6]; at 100.0 µM 99% | [7]; at 100.0 µM 99% | [9]; at 100.0 µM 97% | [11]; at 100.0 µM 99% | [12]; at 100.0 µM 98% | [13]; at 100.0 µM 99% | [14]; at 100.0 µM 99% | [16]; at 100.0 µM 99%
